biological target: NOTCH4; experiment: pooled miR-30 sensor sort-seq; sequence = guide strand; settings: shRNA
Also: reference of the scale not given here.

Sequence	sensor-assay potency score (higher = more potent)
TTGGTGAGCGACGTCCGCCGGC	-0.551
TTTAGGGTTCTTAAATAGCGAT	-1.06
TTTCTGGTCCTTACATATCTGC	-1.07
ATATATAGGAAAGAACATCTTA	-0.0997

biological target: NOX3; experiment: as above; settings: shRNA

Sequence	sensor-assay potency score (higher = more potent)
TAAAATTCAGGCACAGTGCGGA	-0.0572
TAGAAATGAACACCTCTGGGGT	-0.411
TAAAGCTATGTGAAGAGCCTGA	0.784
TTGAACCCAAAATAACTCGTGT	-0.176
TAGATTTCAGAAGAGCAGCGAA	-0.277
TTGCATTAACAGCTATCCCATA	-1.07
TACCAGAACAACTCATAGGAGG	-0.91
TAGCGGTCTCTACAGAAGGTGA	-1.67
TAATAGAAATGAACACCTCTGG	-0.368
TAATTATTCTTTCACATGCATA	-1.3
TTGAGGTAGCTCTCGTTAGGGG	-0.746

biological target: NOXA1; experiment: as above; settings: shRNA

Sequence	sensor-assay potency score (higher = more potent)
TAACTGAGTTGCCCAAGCTGGG	-1.24
TCTGTCTCTGCATCGAGGGGGC	-0.532
TGGCATCATGGTTCGCTCCTGG	-0.558
TTGTGTAGCACCTCCCAGGCTT	-0.348
TTGGGGAAGATGCCGATGCGGC	-1.12
TCACACAGGACGTCCACCGTGT	0.181
ACATTGTGTAGCACCTCCCAGG	-1.3
TGGTAGGCAGTCGACGTGCAGC	-1.86
TCTGCAGCGACTCCTCCTCGGG	-1.51
TTGGTCCAGGGCTGAGTCCAGG	-1.7
TTAGGGACCTGGCATCATGGTT	-1.05
TCCTGGTAGGCAGTCGACGTGC	-1.54

biological target: NPBWR1; experiment: as above; settings: shRNA

Sequence	sensor-assay potency score (higher = more potent)
TTGTACTGGTCGATAGCCACGA	-0.0597
TCACCGCGTAGACAACTGGTAC	-1.33
TGATGAAGTAGGAGATAGCGAT	-0.908
TTGATGGGCAGCACCAGCGTGA	-0.969
TAGAGGACACAGATGGTGGACA	-0.757
TGTACTGGTCGATAGCCACGAT	-0.544
TTGGAGCAGCTCAGCGCCGGGT	-1.46
AACTGGTACAGCCACCGCCAGC	-1.89
ATCACCGCGTAGACAACTGGTA	-0.96
TTGGTGACGGTCTTCATGCGGG	-0.52
TGTTGTACTGGTCGATAGCCAC	-0.835
TCGATAGCCACGATGAGCTTGC	0.0042
